BAZ2B inh = BAZ2B (human) inhibition; Q9UIF8; AlphaScreen BAZ2B-H3K14Ac peptide displacement; Potency, µM (doses to about 114 µM), actives largely listed as inhibitors; 360,000 tested, 4.4% active; AID 504333; note: nearly all actives have a fitted effect of over 60% in size
Target sequence (Q9UIF8 whole entry, looked up): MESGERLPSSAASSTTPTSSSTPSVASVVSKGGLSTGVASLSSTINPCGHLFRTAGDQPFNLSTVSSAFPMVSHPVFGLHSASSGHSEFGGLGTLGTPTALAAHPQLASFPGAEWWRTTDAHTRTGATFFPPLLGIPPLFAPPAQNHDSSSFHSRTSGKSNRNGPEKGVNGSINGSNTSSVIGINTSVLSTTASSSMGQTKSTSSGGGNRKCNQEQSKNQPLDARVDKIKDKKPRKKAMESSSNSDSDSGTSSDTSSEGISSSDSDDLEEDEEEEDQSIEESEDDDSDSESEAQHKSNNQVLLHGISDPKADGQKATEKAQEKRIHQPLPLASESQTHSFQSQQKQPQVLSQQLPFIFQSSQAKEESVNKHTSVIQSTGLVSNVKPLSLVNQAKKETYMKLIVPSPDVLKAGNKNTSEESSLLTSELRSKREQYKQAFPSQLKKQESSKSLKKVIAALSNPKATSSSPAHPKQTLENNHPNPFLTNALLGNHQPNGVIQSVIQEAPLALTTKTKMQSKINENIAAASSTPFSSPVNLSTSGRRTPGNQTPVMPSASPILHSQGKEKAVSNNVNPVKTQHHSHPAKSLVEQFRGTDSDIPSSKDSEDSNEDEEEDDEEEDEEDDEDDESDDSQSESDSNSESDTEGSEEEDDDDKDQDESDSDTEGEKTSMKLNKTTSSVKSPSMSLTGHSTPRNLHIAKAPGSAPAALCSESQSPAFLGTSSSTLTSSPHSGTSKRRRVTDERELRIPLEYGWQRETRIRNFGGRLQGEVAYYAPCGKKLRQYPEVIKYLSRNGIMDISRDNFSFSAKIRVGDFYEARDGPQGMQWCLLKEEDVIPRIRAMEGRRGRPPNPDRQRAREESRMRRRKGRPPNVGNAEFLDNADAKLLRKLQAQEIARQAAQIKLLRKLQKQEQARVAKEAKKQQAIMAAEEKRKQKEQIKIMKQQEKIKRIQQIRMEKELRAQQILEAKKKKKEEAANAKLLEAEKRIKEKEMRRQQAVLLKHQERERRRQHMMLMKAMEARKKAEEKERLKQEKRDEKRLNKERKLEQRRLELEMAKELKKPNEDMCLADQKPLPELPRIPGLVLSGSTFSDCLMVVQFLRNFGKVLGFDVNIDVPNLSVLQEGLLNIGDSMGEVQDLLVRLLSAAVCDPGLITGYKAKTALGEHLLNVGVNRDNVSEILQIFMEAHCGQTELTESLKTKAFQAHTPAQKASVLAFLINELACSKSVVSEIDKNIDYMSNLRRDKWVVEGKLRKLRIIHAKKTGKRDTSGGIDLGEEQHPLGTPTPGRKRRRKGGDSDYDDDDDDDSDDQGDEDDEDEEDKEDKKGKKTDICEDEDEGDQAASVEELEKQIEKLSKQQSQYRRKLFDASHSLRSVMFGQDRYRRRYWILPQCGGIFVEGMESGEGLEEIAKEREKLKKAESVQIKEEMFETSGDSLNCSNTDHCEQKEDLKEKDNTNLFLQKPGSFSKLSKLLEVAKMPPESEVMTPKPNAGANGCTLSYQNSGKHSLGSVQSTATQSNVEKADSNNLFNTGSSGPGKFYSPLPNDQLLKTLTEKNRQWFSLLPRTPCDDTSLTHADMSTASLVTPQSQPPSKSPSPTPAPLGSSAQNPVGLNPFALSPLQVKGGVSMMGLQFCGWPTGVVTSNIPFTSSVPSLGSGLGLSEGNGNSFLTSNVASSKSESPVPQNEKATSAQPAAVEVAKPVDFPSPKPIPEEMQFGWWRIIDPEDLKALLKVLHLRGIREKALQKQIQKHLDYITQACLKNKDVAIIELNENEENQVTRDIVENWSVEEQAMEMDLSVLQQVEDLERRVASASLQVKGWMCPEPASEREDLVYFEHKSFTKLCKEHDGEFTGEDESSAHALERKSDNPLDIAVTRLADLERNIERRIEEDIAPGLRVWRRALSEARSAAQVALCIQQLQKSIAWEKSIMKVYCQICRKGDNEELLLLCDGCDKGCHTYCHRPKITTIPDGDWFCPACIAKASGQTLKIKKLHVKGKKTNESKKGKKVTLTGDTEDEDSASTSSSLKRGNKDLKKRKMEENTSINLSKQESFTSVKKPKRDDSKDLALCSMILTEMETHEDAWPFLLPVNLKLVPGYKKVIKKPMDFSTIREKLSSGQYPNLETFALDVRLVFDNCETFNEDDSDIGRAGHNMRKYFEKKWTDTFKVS
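Inhibition is scored as reduced AlphaScreen emission. The BAZ2B/b-H3(5-23)K14Ac complex (50 nM each) in PBS pH 7.4, 0.01% Tween-20 meets compound (up to 110 uM) for 30 min at RT before bead addition.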
JMJD2A Tudor inh = inhibitors of human JMJD2A Tudor domain; AlphaScreen JMJD2A-Tudor / H3K4me3 peptide binding; O75164; 390,000 tested, 4.4% active; Potency, µM (highest dose often 114 µM), most hits filed as inhibitors; AID 504339; note: nearly all actives have a fitted effect of over 50% in size
G9a block = inhibitors of human histone lysine methyltransferase G9a; G9a H3K9 monomethylation, AlphaScreen, 2 h; Potency, µM (top dose mostly 102 µM), actives largely listed as inhibitors; 350,000 tested, 8.8% active; Q96KQ7; note: nearly all actives have a fitted effect of over 75% in size
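Enzyme 20 nM + cpd, 15 min RT; add b-H3K9 pep 500 nM / SAM 20 uM; 2 h RT; anti-H3K9me1 Ab 0.5 ug/mL + SA donor / anti-rabbit acceptor beads 20 ug/mL each, 10 min; AlphaScreen read.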
Sfp PPTase inh = inhibitors of Bacillus subtilis Sfp phosphopantetheinyl transferase | Potency, µM, actives largely listed as inhibitors | Biochemical Sfp PPTase activity, qHTS | Q9F4F7 | 310,000 tested, 3.5% active;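 note: the enzyme is Sfp with the accession as filed and its product quenches rhodamine fluorescence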
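Compounds were incubated with enzyme (final 15 nM) for 15 min at room temperature before substrate addition started the reaction. Fluorescence at 525 nm excitation, 598 nm emission was recorded immediately and after 30 minutes.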
ALOX12 inh = ALOX12 (human) lipoxygenase inhibition; 580,000 tested, 1.1% active; purified 12hLO, xylenol orange hydroperoxide absorbance; P18054; AID 1671190; Potency, µM (titrated, usually from 108 µM), usual class: inhibitors
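Purified human 12hLO (150 nM final) in 25 mM Hepes, 0.01% Triton X-100, pH 7.0 was preincubated 15 min at room temperature with compound. Then 40 uM arachidonic acid was added, 30 min. Hydroperoxide was read by Fe-XO absorbance ratio 573/405 nm.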
HP1b binding inh = inhibitors of HP1-beta chromodomain binding to methylated histone tails; 390,000 tested, 0.56% active; AlphaScreen HP1-beta / biotin-H3K9me3 peptide binding; Potency, µM (highest dose often 114 µM), usual class: inhibitors; AID 540317; note: nearly all actives have a fitted effect of over 70% in size
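HP1-beta protein (50 nM final) preincubated 30 min at room temperature with biotinylated H3(1-18)K9me3 peptide (50 nM) in PBS pH 7.4, 0.01% Tween-20, then compound added for 30 min. AlphaScreen streptavidin donor/nickel chelate acceptor beads (10 ug/mL final), 30 min dark, luminescence read.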
Numbers stand for hits; – = inactive; ? = inconclusive; · = not tested or not shown; ! = repeats disagree; [ ] = remark or other dose. Compounds with a hit are over-represented: about 8.7% of the library has one in this group of screens. Calls come from the whole dose curve; as a rule, active = well fitted curve in the direction sought with a large enough effect; inconclusive = small, poorly fitted or top-dose-only effect, or another doubt; inactive = no such curve, though single readings can be large; an effect the other way counts as inactive or inconclusive.

SMILES	BAZ2B inh	JMJD2A Tudor inh	G9a block	Sfp PPTase inh	ALOX12 inh	HP1b binding inh
Cc1oc(C(O)c2ccccc2)nc1C(=O)Nc1ccc2[nH]ccc2c1 (stereo unspecified)	·	·	·	·	–	·
Cc1ccc(NC(=O)Cn2c(O)c(N=NS(=O)(=O)c3ccc(C)cc3)c3ccccc32)cc1	–	25.1µM	2.51µM	–	14.1µM	–
O=C1CSC(=S)N1/N=C/c1cccnc1	–	–	7.08µM	?	–	–
O=C(Nc1nc(-c2ccc3c(c2)OCCO3)cs1)C1CCCC1	?	?	44.7µM	–	–	–
COc1cc(-c2noc(-c3cccc(Cl)c3)n2)cc(OC)c1OC	–	–	–	–	–	–
COc1ccc(NC2CCCN(C(=O)c3ccc4[nH]c(C)c(C)c4c3)C2)cc1 (stereo unspecified)	44.7µM	?	39.8µM	–	–	–
O[C@H]1[C@H](NCc2ccc(OC(F)(F)F)cc2)[C@H]2CO[C@H](O2)[C@@H]1N1CCC(Cc2ccccc2)CC1	·	·	·	·	–	·
NC(=O)C1CCN(CC(=O)Nc2ccc(S(=O)(=O)N3CCOCC3)cc2)CC1	–	–	–	–	–	–
O=C(NNc1ccccc1F)C1CCC1	–	–	50µM	–	–	–
O=C(CSc1nn(-c2ccccc2)c(=S)s1)Nn1cnnc1	–	–	–	–	–	–
CCn1c(=O)c(C(=O)NCCCO)c(O)c2ccccc21	·	28µM	?	–	–	–
COc1ccc2[nH]c(=O)c(C(=O)O)cc2c1	–	–	–	–	–	–
Cc1nc(C2COc3ccccc3O2)sc1C(=O)O (stereo unspecified)	–	–	–	–	–	–
CC(C)(C)OC(=O)COc1ccc2c(-c3ccccc3)cc(=O)oc2c1	·	·	·	·	–	·
CCOc1cc(=O)n2c(c1C(=O)Nc1ccc(C)c(F)c1)CCCC2	·	·	·	·	–	·
COc1ccccc1NC(=O)N(Cc1ccco1)Cc1cc2ccc(C)c(C)c2[nH]c1=O	·	?	?	–	–	–
NC1=NC(=O)C(CC(=O)Nc2ccc3c(c2)OCO3)S1 (stereo unspecified)	–	–	50µM	–	–	–
C/C(=N\Nc1ncc(Cl)cc1Cl)c1ccc(OC(F)F)cc1	–	–	–	56µM	–	–
COc1ccc(CCN2C(=O)c3ccccc3NC2c2cc(Cl)c(O)c(OC)c2)cc1 (stereo unspecified)	–	–	71µM	–	–	–
CC(C)(C)C1CCC(=C(C#N)C(N)=O)CC1 (stereo unspecified)	·	·	·	·	–	·
O=c1cc(CO)occ1OCc1cccc(C(F)(F)F)c1	–	–	–	–	–	–
CN1[C@@H](CCC(=O)NCc2ccccc2)CNC(=O)[C@@H]2[C@H]1CCN2Cc1ncc[nH]1	·	·	·	·	–	·
Cc1ccc2cc(C(=O)O)c(C)nc2c1	?	–	50µM	–	?	–
CN(C)c1ccc(NC(=O)CSc2nnc(C3CCCCC3)n2N)cc1	?	?	39.8µM	–	–	–
Cc1cc(NC(c2ccc(Cl)cc2)c2ccc3cccnc3c2O)no1 (stereo unspecified)	45µM	?	–	–	?	–
SMILES	BAZ2B inh	JMJD2A Tudor inh	G9a block	Sfp PPTase inh	ALOX12 inh	HP1b binding inh
CC(C)OC(=O)Nc1ccc2c(c1)N(C(=O)N1CCN(C)CC1)c1ccccc1CC2	40µM	0.89µM	?	–	?	45µM
Cc1ccc(CNC(=O)c2nc(-c3ccc(Cl)cc3)n3c2CCCCC3)cc1	10µM	22µM	8.9µM	·	?	?
c1ccc(-c2nnc(CN3CCN(c4ccccn4)CC3)o2)cc1	–	–	–	·	–	–
O=c1[nH]c(SCc2n[nH]c(=S)n2-c2ccccc2)nc2sc3c(c12)CCC3	–	56.2µM	2µM	?	?	–
COc1ccc(C(=O)NNc2ccccc2)cc1	?	–	8.9µM	–	–	–
CC1(C)c2[nH]c3ccccc3c2C[C@H]2C(=O)N(CCCO)CC(=O)N21	–	–	–	–	–	–
COc1ccc(C(=O)N2CCC(Oc3ncccc3C(=O)N3CCCCC3)C2)c(C)c1 (stereo unspecified)	·	·	·	·	–	·
COc1cc(NC(=O)c2cc([N+](=O)[O-])ccc2NC(=O)CNCc2ccccn2)cc(OC)c1	?	79µM	–	–	–	–
COc1cccc(CN2CCc3c(cc(C(=O)Nc4ccc(C)cc4C)n3C)C2)c1	·	·	·	·	–	·
Cc1cc(C)c2nc(NCc3ccccc3O)sc2c1	–	–	–	–	–	–
c1ccc(CCC2Cc3ccccc3N2)cc1 (stereo unspecified)	?	56.2µM	–[0.501 µM]	·	–	–
CC(Oc1ccccc1)C(=O)Nc1cc(Cl)ccc1-n1cncn1 (stereo unspecified)	–	–	45µM	·	–	–
Cc1cc(C(=O)O)ccc1-n1c(C)cc(/C=C2\SC(=O)NC2=O)c1C	–	–	?	–	–	–
CC(=Nc1cccc(O)c1)c1sc2ccccc2c1O	40µM	–	?	–	–	–
CN1CCC(=NNC(=O)C(=O)Nc2ccc(F)cc2)CC1	–	–[11.4 µM]	?	–	–	–
NCCCC[C@@H]1NC(=O)c2cc([N+](=O)[O-])cc(F)c2NCCCC[C@@H](C(N)=O)NC(=O)CNC1=O	–	–	–	–	–	–
Cn1cnnc1SC/C(O)=C(\C#N)c1nc2ccccc2[nH]1	50µM	25µM	?	–	–	–
COc1cccc(C(=O)N2CCCC(n3cc(-c4nc(C5CC5)no4)nn3)C2)c1 (stereo unspecified)	·	·	·	·	–	·
CCn1c(/C=C/c2cn(C)c3ccccc23)nc2ccccc2c1=O	·	·	·	·	–	·
O=C(c1cccs1)N1CCC(Cc2ccccc2)CC1	–	–	–	–	–	–
COc1ccc(N2CCN(C(=O)C3CCCN(S(=O)(=O)c4c(C)noc4C)C3)CC2)cc1 (stereo unspecified)	?	–	32µM	–	–	–
CN1C(=O)CCCCC1C(=O)NCC1CCCCC1 (stereo unspecified)	·	·	·	·	–	·
COc1cc(NC(=O)COc2c(C)cc(C)cc2[N+](=O)[O-])c(OC)cc1Cl	–	–	–	50.1µM	–	–
Cc1ccc(O)c(N=Nc2ccc(S(=O)(=O)N3CCOCC3)cc2)c1	8.91µM	14.1µM	–[12.7 µM]	–	–	?
COc1ccc(-c2c(-c3cc(OC)cc(OC)c3)n(C)c3ccc(Br)cc23)cc1	–	–	–[2.33 µM]	·	–	–
SMILES	BAZ2B inh	JMJD2A Tudor inh	G9a block	Sfp PPTase inh	ALOX12 inh	HP1b binding inh
CN(C)C(=S)Nc1ccc2c(c1)OCO2	–	–	8.91µM	22.4µM	?	–
O=S(=O)(Nc1ccc(-c2cn3c(n2)SCC3)cc1)c1cccs1	–	–	35µM	–	–	–
Cc1[nH]c2ccc(-c3n[nH]c(=S)n3-c3ccccc3)cc2c1C	–	56µM	1.6µM	–	?	?
C=CCn1c(-c2ccc(OC)c(OC)c2)n[nH]c1=S	–	25µM	–	79µM	?	–
O=c1cc(-c2ccc(O)c(O)c2)oc2cc(O[C@@H]3O[C@H](CO)[C@@H](O)[C@H](O)[C@H]3O)cc(O)c12	·	13µM	·	–	–	–
O=C1CCCN1CCCN1C(=O)[C@@H]2C[C@@H](O)CN2C2(CN(Cc3ccccc3Cl)C2)C1=O	·	·	·	·	–	·
CC(C)CCNc1nc(C(=O)Nc2ccc(Cn3cncn3)cc2)cs1	·	·	·	·	–	·
O=C(CCOc1ccccc1)Nc1cnc2ccccc2c1	·	·	·	·	–	·
CS(=O)(=O)N(Cc1cccnc1)C1CN(C(=O)Cc2c[nH]c3ccccc23)C1	·	·	·	·	–	·

Compound activity deposited in PubChem BioAssay by National Center for Advancing Translational Sciences (NCATS).
